Consider four compounds from PubChem BioAssay (EPA / NIEHS).

What all share (conditions): mRNA level, 48 h; actives raise or lower the signal
Read-out in experiment [1]: JUN Transcription Factor, JUN (gene 3725)
As to the kind of experiment: LTEA_HepaRG_JUN: Life Technologies and Expression Analysis (LTEA) Assay for JUN Transcription Factor using HepaRG (AID 2283513). Summed up:
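Read-out is JUN transcript level by TaqMan qRT-PCR, normalized to ACTB, GAPDH and POLR2A, after 48 h chemical treatment of HepaRG cells. Concentration-response spanned eight half-log points up to 100 uM in 0.5% DMSO.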

Read-out in experiment [2]: Lipase C (LIPC), LIPC (gene 3990)
The experiment is described as follows: LTEA_HepaRG_LIPC: Life Technologies and Expression Analysis (LTEA) Assay for Lipase C (LIPC) using HepaRG (AID 2283514). Summed up:
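HepaRG, 48 h exposure, 8-pt half-log series from 100 uM in 0.5% DMSO, duplicates. Readout: LIPC mRNA by Fluidigm qRT-PCR, housekeeping-normalized (ACTB/GAPDH/POLR2A). Gain or loss fitted bidirectionally against DMSO baseline.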

Read-out in experiment [3]: Lipoprotein lipase (LPL), LPL (gene 4023)
As to the kind of experiment: LTEA_HepaRG_LPL: Life Technologies and Expression Analysis (LTEA) Assay for Lipoprotein lipase (LPL) using HepaRG (AID 2283515). Summed up: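 HepaRG, 48 h exposure, 8-pt half-log dilutions from 100 uM, 0.5% DMSO vehicle, duplicates; qRT-PCR (Fluidigm array) of LPL mRNA vs housekeeping genes; bidirectional curve fit relative to DMSO baseline.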

Read-out in experiment [4]: MicroRNA 122 (MIR122), gene 406906
As to the kind of experiment: LTEA_HepaRG_MIR122: Life Technologies and Expression Analysis (LTEA) Assay for MicroRNA 122 (MIR122) using HepaRG (AID 2283516). Also: the transcript read is the microRNA miR-122. Summed up:
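Human liver HepaRG cultures receive test chemicals for 48 h at eight half-log concentrations from 100 uM. Expression is quantified by qRT-PCR with ACTB/GAPDH/POLR2A normalization and fitted bidirectionally against 0.5% DMSO.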

Read-out in experiment [5]: matrix metalloproteinase-10 (MMP10), MMP10 (gene 4319)
As to the kind of experiment: LTEA_HepaRG_MMP10: Life Technologies and Expression Analysis (LTEA) Assay for matrix metalloproteinase-10 (MMP10) using HepaRG (AID 2283517). The gist of the method: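 Transcript levels come from Fluidigm qRT-PCR normalized to three housekeeping genes, with curves fitted bidirectionally against 0.5% DMSO. Human HepaRG cells were dosed for 48 hours at concentrations up to 100 uM.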

Read-out in a further experiment: MYC, MYC (gene 4609)
As to the kind of experiment: LTEA_HepaRG_MYC: Life Technologies and Expression Analysis (LTEA) Assay for MYC using HepaRG (AID 2283518). The gist of the method: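 Expression changes were scored by TaqMan qRT-PCR with ACTB, GAPDH and POLR2A normalization. Cultures in serum-free induction medium received duplicate 8-point concentration series, highest 100 uM, for 48 h; DMSO (0.5%) served as baseline.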

Read-out in experiment [6]: matrix metalloproteinase-3 (MMP3), MMP3 (gene 4314)
The experiment is described as follows: LTEA_HepaRG_MMP3: Life Technologies and Expression Analysis (LTEA) Assay for matrix metalloproteinase-3 (MMP3) using HepaRG (AID 2283519). The gist of the method:
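qRT-PCR read-out of MMP3 mRNA (normalised to three housekeeping genes) in HepaRG liver cells after 48 h chemical exposure; 8-point half-log series, top 100 uM, 0.5% DMSO vehicle. Bidirectional curve fitting against DMSO baseline.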

Read-out in experiment [7]: Paternally Expressed 10 (PEG10), PEG10 (gene 23089)
As to the kind of experiment: LTEA_HepaRG_PEG10: Life Technologies and Expression Analysis (LTEA) Assay for Paternally Expressed 10 (PEG10) using HepaRG (AID 2283520).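 As to AC50: differentiated HepaRG human liver cells in serum-free induction medium with 0.5% DMSO; PEG10 transcript by qRT-PCR normalised to ACTB GAPDH and POLR2A.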 The gist of the method:
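Human HepaRG cultures are dosed for 48 h across an eight-point half-log series starting at 100 uM, with 0.5% DMSO as vehicle and baseline. Gain or loss of PEG10 transcript is measured by qRT-PCR and fitted in both directions.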

Read-out in experiment [8]: Nuclear factor NF-kappa-B p105 subunit (Homo sapiens) (UniProt P19838)
The experiment is described as follows: LTEA_HepaRG_NFKB1: Life Technologies and Expression Analysis (LTEA) Assay for Nuclear Factor Kappa B Subunit 1 (NFKB1) using HepaRG (AID 2283521).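 As to outcome: differentiated human HepaRG liver cells in serum-free induction medium.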 The gist of the method:
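NFKB1 transcript was measured by TaqMan qRT-PCR on Fluidigm arrays, normalised to three housekeeping genes and fitted in both directions against 0.5% DMSO. HepaRG cells were dosed in duplicate for 48 h in serum-free induction medium, eight half-log steps from 100 uM.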

Read-out in experiment [9]: Protein phosphatase 2A (PPP2R4), PTPA (gene 5524)
The experiment is described as follows: LTEA_HepaRG_PPP2R4: Life Technologies and Expression Analysis (LTEA) Assay for Protein phosphatase 2A (PPP2R4) using HepaRG (AID 2283522). The gist of the method: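 Cells were plated, cultured 48 h, switched to serum-free induction medium, then dosed for 48 h (8 points, max 100 uM, 0.5% DMSO). RNA was isolated and PPP2R4 expression measured by TaqMan qRT-PCR.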

Read-out in experiment [10]: Phosphatase and tensin (PTEN), PTEN (gene 5728)
As to the kind of experiment: LTEA_HepaRG_PTEN: Life Technologies and Expression Analysis (LTEA) Assay for Phosphatase and tensin (PTEN) using HepaRG (AID 2283523). Summed up:
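HepaRG, 48 h exposure, 8-pt half-log series from 100 uM top, 0.5% DMSO vehicle, duplicates. Readout: Fluidigm qRT-PCR of PTEN transcript; housekeeping normalization (ACTB, GAPDH, POLR2A). Gain or loss fitted relative to DMSO baseline.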

Read-out in experiment [11]: solute carrier (SLC22A1), SLC22A1 (gene 6580)
The experiment is described as follows: LTEA_HepaRG_SLC22A1: Life Technologies and Expression Analysis (LTEA) Assay for solute carrier (SLC22A1) using HepaRG (AID 2283524).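 As to AC50: differentiated human HepaRG liver cells in serum-free induction medium.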 Summed up:
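qRT-PCR readout (TaqMan, Fluidigm arrays) of SLC22A1 transcript, normalized to three housekeeping genes; bidirectional curve fit relative to 0.5% DMSO vehicle. Differentiated human HepaRG cells, 48 h chemical exposure, top concentration 100 uM, half-log steps, eight points.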

Read-out in experiment [12]: Pyruvate Dehydrogenase Kinase 4 (PDK4), PDK4 (gene 5166)
The experiment is described as follows: LTEA_HepaRG_PDK4: Life Technologies and Expression Analysis (LTEA) Assay for Pyruvate Dehydrogenase Kinase 4 (PDK4) using HepaRG (AID 2283525). The gist of the method:
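HepaRG (human liver line), 48 h chemical exposure, 8-pt half-log CRC top 100 uM, 0.5% DMSO vehicle, duplicates. Readout: TaqMan qRT-PCR of PDK4 mRNA, housekeeping-normalized; gain/loss fit relative to DMSO baseline.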

Read-out in experiment [13]: NAD(P)H dehydrogenase [quinone] 1 (NQO1), NQO1 (gene 1728)
The experiment is described as follows: LTEA_HepaRG_NQO1: Life Technologies and Expression Analysis (LTEA) Assay for NAD(P)H dehydrogenase [quinone] 1 (NQO1) using HepaRG (AID 2283526). Summed up: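 Transcript induction or suppression is quantified by qRT-PCR in human HepaRG liver cells dosed for 48 hours. Eight half-log concentrations topping at 100 uM are used, with 0.5% DMSO as vehicle and baseline.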

Read-out in experiment [14]: Nuclear factor erythroid 2-related factor 2 (Homo sapiens) (UniProt Q16236)
As to the kind of experiment: LTEA_HepaRG_NFE2L2: Life Technologies and Expression Analysis (LTEA) Assay for Nuclear factor erythroid 2-related factor 2 (NFE2L2) Transcription Factor using HepaRG (AID 2283527). The gist of the method:
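HepaRG, 48 h dosing, 8-pt half-log series from 100 uM in 0.5% DMSO, duplicates. Read-out: NFE2L2 mRNA by qRT-PCR (ACTB/GAPDH/POLR2A normalization). Bidirectional curve fit vs DMSO baseline.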

Read-out in experiment [15]: succinate dehydrogenase complex iron sulfur subunit B (SDHB), SDHB (gene 6390)
The experiment is described as follows: LTEA_HepaRG_SDHB: Life Technologies and Expression Analysis (LTEA) Assay for succinate dehydrogenase complex iron sulfur subunit B (SDHB) using HepaRG (AID 2283528). The gist of the method: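 SDHB transcript level read by TaqMan qRT-PCR, housekeeping-normalised (ACTB, GAPDH, POLR2A), after 48 h chemical treatment of plated HepaRG cells; eight concentrations top 100 uM, half-log steps, 0.5% DMSO, duplicates; fitted both directions against DMSO.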

Read-out in experiment [16]: Signal transducer and activator of transcription 3 (Homo sapiens) (UniProt P40763)
The experiment is described as follows: LTEA_HepaRG_STAT3: Life Technologies and Expression Analysis (LTEA) Assay for Signal transducer and activator of transcription (STAT3) using HepaRG (AID 2283529). The gist of the method: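 HepaRG, 48 h exposure, 8-pt half-log series (top 100 uM), 0.5% DMSO vehicle, duplicates. Readout: STAT3 transcript by Fluidigm qRT-PCR, housekeeping-normalized; bidirectional fit vs DMSO baseline.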

Read-out in experiment [17]: sulfotransferase 2A1 (SULT2A1), SULT2A1 (gene 6822)
The experiment is described as follows: LTEA_HepaRG_SULT2A1: Life Technologies and Expression Analysis (LTEA) Assay for sulfotransferase 2A1 (SULT2A1) using HepaRG (AID 2283531). The gist of the method: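 Gene-expression endpoint in a human liver cell line: SULT2A1 mRNA change after 48 h chemical treatment, curves fitted in both directions relative to 0.5% DMSO vehicle. Concentrations spanned eight half-log steps from 100 uM.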

Read-out in experiment [18]: Transforming Growth Factor (TGFA), TGFA (gene 7039)
As to the kind of experiment: LTEA_HepaRG_TGFA: Life Technologies and Expression Analysis (LTEA) Assay for Transforming Growth Factor (TGFA) using HepaRG (AID 2283532). The gist of the method: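 qRT-PCR read-out of TGFA transcript, normalized to three housekeeping genes, fitted bidirectionally against 0.5% DMSO baseline. Human HepaRG cultures received chemicals for 48 h at eight half-log concentrations, top 100 uM.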

Read-out in experiment [19]: solute carrier (SLCO1B1), SLCO1B1 (gene 10599)
As to the kind of experiment: LTEA_HepaRG_SLCO1B1: Life Technologies and Expression Analysis (LTEA) Assay for solute carrier (SLCO1B1) using HepaRG (AID 2283530). Summed up: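 Human HepaRG cultures treated for 48 h with an eight-concentration half-log series topping at 100 uM; SLCO1B1 measured by qRT-PCR and fitted bidirectionally relative to DMSO.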

The source made the active and inactive calls. The calls were made as follows: active = hit-call score of the fitted dose curve at least 0.9, where 1 is the maximum; inactive = score below 0.9.

Signal transducer and activator of transcription 3 (Homo sapiens), sequence (P40763 whole entry, looked up): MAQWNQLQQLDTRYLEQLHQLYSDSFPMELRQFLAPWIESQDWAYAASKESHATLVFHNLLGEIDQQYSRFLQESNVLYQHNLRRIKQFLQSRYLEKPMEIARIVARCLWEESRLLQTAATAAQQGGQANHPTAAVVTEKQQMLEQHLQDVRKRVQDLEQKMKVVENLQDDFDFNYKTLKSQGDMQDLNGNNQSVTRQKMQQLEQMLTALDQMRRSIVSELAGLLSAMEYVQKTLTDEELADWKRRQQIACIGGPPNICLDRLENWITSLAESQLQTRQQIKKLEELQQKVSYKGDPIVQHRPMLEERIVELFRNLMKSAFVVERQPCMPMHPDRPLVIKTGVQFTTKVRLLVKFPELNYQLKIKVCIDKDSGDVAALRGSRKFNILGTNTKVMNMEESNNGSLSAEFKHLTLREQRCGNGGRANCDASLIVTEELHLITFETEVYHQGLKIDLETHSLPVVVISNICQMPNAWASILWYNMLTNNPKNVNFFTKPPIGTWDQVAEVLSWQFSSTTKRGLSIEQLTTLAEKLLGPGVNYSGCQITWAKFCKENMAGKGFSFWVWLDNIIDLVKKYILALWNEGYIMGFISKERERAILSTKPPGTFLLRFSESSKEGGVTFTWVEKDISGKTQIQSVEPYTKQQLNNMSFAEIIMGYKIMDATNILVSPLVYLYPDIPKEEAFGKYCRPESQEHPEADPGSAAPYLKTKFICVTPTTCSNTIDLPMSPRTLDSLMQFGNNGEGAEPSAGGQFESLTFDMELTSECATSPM
Nuclear factor NF-kappa-B p105 subunit (Homo sapiens), sequence (P19838 whole entry, looked up): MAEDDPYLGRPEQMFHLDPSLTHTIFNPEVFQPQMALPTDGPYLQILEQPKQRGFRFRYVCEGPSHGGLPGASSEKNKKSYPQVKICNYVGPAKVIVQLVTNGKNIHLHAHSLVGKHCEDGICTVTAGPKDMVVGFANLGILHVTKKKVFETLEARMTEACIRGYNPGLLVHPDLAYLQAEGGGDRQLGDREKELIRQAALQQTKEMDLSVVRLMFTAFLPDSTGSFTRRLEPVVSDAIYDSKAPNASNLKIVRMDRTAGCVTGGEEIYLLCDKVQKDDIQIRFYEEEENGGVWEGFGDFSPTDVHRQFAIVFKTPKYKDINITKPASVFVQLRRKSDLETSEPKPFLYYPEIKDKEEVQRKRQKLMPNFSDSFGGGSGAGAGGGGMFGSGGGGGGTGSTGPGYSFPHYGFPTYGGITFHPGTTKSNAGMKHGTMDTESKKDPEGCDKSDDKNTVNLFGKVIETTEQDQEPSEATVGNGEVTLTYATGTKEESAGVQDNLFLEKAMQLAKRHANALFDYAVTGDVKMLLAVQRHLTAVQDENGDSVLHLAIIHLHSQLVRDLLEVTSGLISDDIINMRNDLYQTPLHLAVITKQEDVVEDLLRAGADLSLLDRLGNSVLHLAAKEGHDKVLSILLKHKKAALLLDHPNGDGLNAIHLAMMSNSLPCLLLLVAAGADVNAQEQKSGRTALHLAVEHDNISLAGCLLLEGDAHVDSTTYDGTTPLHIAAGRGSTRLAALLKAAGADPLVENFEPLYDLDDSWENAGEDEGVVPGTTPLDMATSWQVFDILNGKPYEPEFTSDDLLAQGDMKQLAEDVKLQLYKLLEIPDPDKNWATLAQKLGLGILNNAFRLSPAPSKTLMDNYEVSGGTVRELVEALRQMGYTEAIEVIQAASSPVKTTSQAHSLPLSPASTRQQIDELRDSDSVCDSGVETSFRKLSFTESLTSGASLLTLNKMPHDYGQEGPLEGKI
Nuclear factor erythroid 2-related factor 2 (Homo sapiens), sequence (Q16236 whole entry, looked up): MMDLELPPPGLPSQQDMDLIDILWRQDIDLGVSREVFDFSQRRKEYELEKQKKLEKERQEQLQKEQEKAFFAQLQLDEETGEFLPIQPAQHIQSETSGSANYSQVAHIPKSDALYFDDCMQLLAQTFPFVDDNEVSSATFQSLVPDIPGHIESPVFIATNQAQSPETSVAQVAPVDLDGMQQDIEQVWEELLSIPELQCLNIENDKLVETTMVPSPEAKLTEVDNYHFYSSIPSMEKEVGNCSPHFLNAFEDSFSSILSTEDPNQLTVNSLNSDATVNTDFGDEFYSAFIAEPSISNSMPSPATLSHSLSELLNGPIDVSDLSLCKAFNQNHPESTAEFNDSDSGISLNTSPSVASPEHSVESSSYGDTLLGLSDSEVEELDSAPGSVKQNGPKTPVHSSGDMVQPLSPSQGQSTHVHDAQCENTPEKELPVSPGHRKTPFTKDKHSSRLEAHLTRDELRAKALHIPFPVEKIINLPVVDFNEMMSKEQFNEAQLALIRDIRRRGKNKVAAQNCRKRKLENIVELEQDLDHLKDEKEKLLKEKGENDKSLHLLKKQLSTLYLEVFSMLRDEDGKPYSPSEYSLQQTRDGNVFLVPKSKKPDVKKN

For the compound `Nc1ccc(Cl)cc1N`, the compound was called inactive in [1], in experiment [5], in [12] and in [16]. Further, the AC50 (usually the concentration giving half of the maximal activity seen) in experiment [2] is 17.3 µM (active); in experiment [3], 13.2 µM (active); in experiment [4] it was 21 µM (active); with MYC, MYC (gene 4609), 13.4 µM (active); in experiment [6] it was 30.1 µM (active); in experiment [7], 14.2 µM (active). For the same compound, the AC50 in experiment [8] is 12.5 µM (active); in experiment [9], 26.3 µM (active); in experiment [10], 32.6 µM (active); in [11], 18.9 µM (active); in experiment [13], 78 µM (active); in experiment [14], 12.2 µM (active). For the same compound, the AC50 is 21.6 µM (active) in experiment [15], 35.4 µM (active) in experiment [17] and 16.1 µM (active) in experiment [18].
For the compound `Nc1ccc(Cc2ccc(N)cc2)cc1`, the outcome was “inactive” in [1]; “inactive” in experiment [2]; “inactive” in experiment [3]; “inactive” in experiment [4]; “inactive” in experiment [5]; “inactive” with MYC, MYC (gene 4609). Further, the result in experiment [7], in experiment [8], in [9], in experiment [10], in experiment [11] and in [12] was inactive. Besides, the call in experiment [13], in [14], in experiment [15], in [16], in [17] and in experiment [18] was inactive.
With `CC(C)COC(=O)c1ccccc1C(=O)OCC(C)C`, the outcome in [1] was “inactive”; in [2], “inactive”; in experiment [3], “inactive”; in experiment [4], “inactive”; in experiment [5] it was “inactive”; with MYC, MYC (gene 4609) it was “inactive”. The call in experiment [6], in experiment [7], in [9], in experiment [11], in experiment [12] and in [13] was inactive. The compound was classed as inactive in [14], in experiment [15], in experiment [16], in [19], in [17] and in [18].
In the case of `c1ccc2c(c1)-c1cccc3cccc-2c13`, the outcome in experiment [1] was “inactive”; in experiment [2], “inactive”; in experiment [3], “inactive”; in [4], “inactive”; in experiment [5], “inactive”; in the experiment with MYC, MYC (gene 4609), “inactive”. Moreover, the call in experiment [6], in [8], in [9], in [12], in [13] and in [14] was inactive. Further, the outcome in experiment [15], in experiment [16], in experiment [17] and in experiment [18] was inactive. Moreover, the AC50 in experiment [7] was 50 µM (active).
